Experimental findings from PubChem BioAssay (NCATS) are described below.

Records with an inconclusive call do not appear. Where a call stands in place of a potency, no number is given. Active and inactive are the calls of the source. Calls follow the shape of the dose curve; as a rule, active = well fitted inhibition curve with a large enough effect; inconclusive = small, poorly fitted or top-dose-only effect; inactive = flat fitted curve, though single readings scatter.

Chain of Phospholipid hydroperoxide glutathione peroxidase GPX4 (Homo sapiens) (P36969 whole entry, looked up): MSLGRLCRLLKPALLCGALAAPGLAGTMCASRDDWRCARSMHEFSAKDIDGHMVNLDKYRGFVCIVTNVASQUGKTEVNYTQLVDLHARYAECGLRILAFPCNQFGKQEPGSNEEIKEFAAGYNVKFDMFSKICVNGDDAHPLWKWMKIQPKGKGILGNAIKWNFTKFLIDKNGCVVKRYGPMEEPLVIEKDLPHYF

The assay concerns the target Phospholipid hydroperoxide glutathione peroxidase GPX4 (Homo sapiens) (UniProt P36969). In words: Primary qHTS Assay for Inhibitors of Recombinant Selenoprotein Glutathione Peroxidase 4 (GPX4) (AID 1845192). Also: nearly all actives have a fitted effect of over 65% in size. The following applies: recombinant GPX4, GR-coupled NADPH fluorescence, 15 min; series mostly up to 27.8 µM. In short, it runs like this: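 qHTS, GR-coupled: GPX4 200 nM + cpd 30 min RT → GSH 1 mM, NADPH 0.5 mM, GR 100 nM → CHP 0.5 mM start; fluor 340/450 at t0 and t15 min; no-enzyme wells as control.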
(qHTS replaces the single test concentration by a dilution series.)
Turning to `C[C@@H]1O[C@@H](O[C@H]2[C@H](O)[C@@H](O)[C@H](OC(=O)[C@]34CCC(C)(C)C[C@H]3C3=CCC5[C@@]6(C)CC[C@H](O[C@@H]7O[C@H](C(=O)O)[C@@H](O)[C@H](O)[C@H]7O)C(C)(C)C6CC[C@@]5(C)[C@]3(C)CC4)O[C@@H]2CO)[C@H](O)[C@H](O)[C@H]1O` (stereo partly specified), the Potency entry was “inactive”. On to `O=C(OC[C@H]1O[C@@H](Oc2ccccc2CO)[C@H](O)[C@@H](O)[C@@H]1O)c1ccccc1`, for which the Potency result is “inactive”. As for `COc1cc(O)cc2c1C(=O)OC(C)C2` (stereo unspecified), the Potency result was “inactive”. With `O=C(/C=C/C=C/c1ccc2c(c1)OCO2)N1CCCCC1`, the Potency result is “inactive”. `COC(=O)C1=COC(O[C@@H]2O[C@H](CO)[C@@H](O)[C@H](O)[C@H]2O)/C(=C\COC(=O)/C=C/c2ccccc2)C1CC(=O)OCCc1ccc(O)cc1` (stereo partly specified): the Potency result is “inactive”. Take `CC1=C2CC3C(CCC3(C)O)C(C)(O)CC2OC1=O` (stereo unspecified): the Potency result is “inactive”.

As for `CC1=C(CO)CC(C(C)C2CCC3C4CC=C5CC(OC6OC(COC7OC(CO)C(O)C(O)C7O)C(O)C(O)C6O)CC(O)C5(C)C4CCC23C)OC1=O` (stereo unspecified), the Potency entry was “inactive”.

In the case of `C/C(=C\CO)CC/C=C(\C)C(=O)O[C@@H]1O[C@H](CO)[C@@H](O)[C@H](O)[C@H]1O`, the Potency entry is “inactive”. As for `C[C@@H]1CCC2C(C)(C)[C@H](O)[C@H](O)C[C@]2(C)[C@@]12Cc1c(O)cc3c(c1O2)CN(CCCC(=O)O)C3=O` (stereo partly specified), the entry is “inactive”; as for `CC(=O)O[C@@H]1C(=O)C(C)=C(CCC(C)CC(=O)O)[C@@]2(C)CCCC(C)(C)C12` (stereo partly specified), “inactive”; as for `COc1cc(C(=O)OCC2=CCC3C(C(=O)O)=COC(O[C@@H]4O[C@H](CO)[C@@H](O)[C@H](O)[C@H]4O)C23)ccc1O` (stereo partly specified), “inactive”.
